Screens (PubChem BioAssay)
Only some compounds are listed: those with a hit (about 6.3% of all), similar ones and a draw of the others.
ATXN viability = cell viability loss in ATXN counter-screen; AID 651635; Potency, µM (series often up to 56.7 µM), actives largely listed as cytotoxic; 0.49% of 400,000 active; S2 cells (HEK-293 line with an ATXN2-luciferase reporter) viability, CellTiter-Fluor protease fluorescence, 24 h; also: nearly all actives have a fitted effect of over 40% in size
TGFb SMAD3 inh = blocks TGF-b signaling | HepG2 CAGA-GFP TGF-b/SMAD3 reporter, GFP fluorescence, 18 h; TGF-beta stimulated, 500 pg/mL final | Potency, µM (series often up to 46.1 µM), inactives show at the top dose activity, negative = inhibition, most hits filed as inhibitors | 1.2% of 410,000 active; also: % is scaled to controls: 0 for no effect and ±100 for the full control effect; nearly all actives have a fitted effect of over 65% in size
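Cell-based qHTS in HEPG2 carrying a CAGA-GFP Smad reporter; compounds added before 500 pg/mL final TGF-beta, 18 h incubation at 37 degrees C, GFP fluorescence quantified per cell by imaging cytometry.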
HepG2 viability = counter-screen for TGF-b inhibitors: cytotoxicity in HepG2 cells | HepG2 CAGA-GFP viability, ATP luminescence, 18 h | Potency, µM (top dose mostly 46.1 µM), for inactives: at the top dose activity change, negative = cytotoxicity, usual class: cytotoxic | 0.76% of 410,000 active
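HepG2 CAGA-GFP cells (1000/well, DMEM with 1% FBS) received compound, then TGF-beta at 500 pg/mL final, and were incubated 18 hours at 37 degrees C. Viability was read by CellTiter-Glo luminescence. Media-only wells were set as complete cell-killing and DMSO as no toxicity.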
Gal4-VP16 FLuc = inhibits Gal4-VP16 luciferase reporter, ROR gamma counter-screen; Potency, µM (top dose mostly 53.6 µM), inactives show top-dose activity, negative = inhibition, usual class: inhibitors; Drosophila S2 Gal4-VP16 UAS-luciferase, luminescence, 20 h; AID 2546; 3.5% of 310,000 active;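 also: Gal4-VP16 expression switched on by copper sulfate through the metallothionein promoter; % is scaled to controls: 0 for no effect and ±100 for the full control effect; nearly all actives have a fitted effect of over 50% in size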
ATXN2 expr inh = inhibitors of ATXN2 expression | HEK-293 ATXN2-luciferase reporter, luminescence, 24 h | Potency, µM (highest dose often 57 µM), without a hit: top-dose activity change, negative = inhibition, hits mostly inhibitors | 0.72% of 360,000 active; also: % is scaled to controls: 0 for no effect and ±100 for the full control effect; nearly all actives have a fitted effect of over 55% in size
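ATXN2-luciferase reporter cells (luciferase flanked by upstream and downstream ATXN2 gene portions) were treated 24 h at 37 °C with compounds at up to 57 uM. SteadyGlo luminescence gave expression; GF-AFC fluorescence gave viability.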
RORgamma inh = blocks mouse ROR gamma transcriptional activity; 5.4% of 310,000 active; P51450; Drosophila S2 Gal4-RORgamma UAS-luciferase reporter, 20 h; Potency, µM (highest dose often 53.6 µM), for inactives: at the highest dose activity change, negative = inhibition, usual class: inhibitors; also: % is scaled to controls: 0 for no effect and ±100 for the full control effect; nearly all actives have a fitted effect of over 60% in size
Target sequence (P51450 whole entry, looked up, the tested form may be a part): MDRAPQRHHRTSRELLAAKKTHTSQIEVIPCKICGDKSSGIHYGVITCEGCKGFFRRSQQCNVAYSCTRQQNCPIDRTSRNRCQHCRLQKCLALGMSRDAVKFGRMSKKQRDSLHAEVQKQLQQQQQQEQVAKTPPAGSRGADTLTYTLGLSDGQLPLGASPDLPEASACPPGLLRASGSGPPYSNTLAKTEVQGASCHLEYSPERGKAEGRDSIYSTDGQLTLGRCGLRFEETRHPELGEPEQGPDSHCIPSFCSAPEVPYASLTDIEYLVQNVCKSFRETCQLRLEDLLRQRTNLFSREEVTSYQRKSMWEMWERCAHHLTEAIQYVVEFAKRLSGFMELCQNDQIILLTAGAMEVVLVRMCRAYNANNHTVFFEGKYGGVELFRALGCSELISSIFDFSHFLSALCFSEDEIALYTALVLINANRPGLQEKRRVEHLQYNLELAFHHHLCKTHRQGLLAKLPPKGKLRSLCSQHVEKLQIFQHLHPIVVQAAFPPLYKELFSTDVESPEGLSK
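Read-out: Photinus luciferase luminescence; inhibitors lower reporter signal. Insect Schneider cells with Gal4-ROR gamma fusion under metallothionein promoter, UAS reporter; 700 uM final copper sulfate induction, 20 hr, ambient temperature.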
* marks the source's active call; other numbers are inactive results; i = inactive; ? = inconclusive; / = no result given; ! = not confirmed by another sample; [ ] = remark or other dose. Calls follow the shape of the dose curve; as a rule, active = well fitted curve in the direction sought with a large enough effect; inconclusive = small, poorly fitted or top-dose-only effect, or another doubt; inactive = no such curve, though single readings can be large; an effect the other way counts as inactive or inconclusive. Potency is read from the fitted curve at half-maximal effect.

SMILES | ATXN viability | TGFb SMAD3 inh | HepG2 viability | Gal4-VP16 FLuc | ATXN2 expr inh | RORgamma inh
COc1ccc(Cc2nnc(SCC(=O)NCC3CCCO3)o2)cc1 (centres undefined) | i | -2.4% | -13.5% | 9.2% | -5.2% | 22.8%
N#Cc1c(NCCN)nc(-c2ccco2)c2c1CCCC2 | i | ? | -29.0% | -16.6% | 12.6µM* | -34.8%
C#CCCc1ccccc1/C=[N+](/C)[O-] | i | 15.8µM* | -93.9% | / | -7.4% | /
Cn1c(-c2ccc(Cl)cc2)cnc1N | / | 1.0% | -17.5% | ? | / | ?
O=C(COc1ccccc1)OC(C(=O)c1ccccc1)c1ccccc1 (centres undefined) | i | -2.3% | -19.9% | -7.7% | -20.0% | 11.2µM*
CCn1nc(C)cc1-c1nnc(Sc2ncc([N+](=O)[O-])s2)n1C | 3.55µM* | 2.82µM* | 3.98µM* | 4.47µM* | / | 5.01µM*
N#Cc1ccc(OCC(=O)N/N=C2/CC(c3ccccc3)Oc3ccccc32)cc1 (centres undefined) | i | -12.6% | 1.6% | 11.2µM* | -20.5% | 11.2µM*
CCc1nc(Nc2ccc3c(c2)OCO3)c2oc3ccccc3c2n1 | i | -29.0% | -26.4% | -3.6% | -19.8% | -0.9%
CNC(=S)NNC(=O)CCn1nc(C)c(Br)c1C | i | ? | -67.3% | 3.98µM* | -0.4% | 0.631µM*
CCOC(=O)c1ccc(NC(=O)c2nc[nH]c2C(=O)N[C@@H](C)C(=O)OC(C)(C)C)cc1 | i | 5.8% | 1.9% | -4.0% | 6.3% | ?
CCC/C=C/c1ccc(CN2C(CC(C)C)C(=O)N(Cc3cn(CCC4OCCCO4)nn3)CCS2(=O)=O)cc1 (centres undefined) | / | 12.6µM* | 15.8µM* | / | ? | /
C/C(=N/NC(=O)CN(c1ccccc1)S(=O)(=O)c1ccccc1)c1ccccc1O | ? | 7.08µM* | 5.62µM* | 0.794µM* | / | 0.708µM*
Cc1cccc(NC(=O)c2nc[nH]c2C(=O)NCc2ccccc2)c1 | ? | ? | -29.2% | / | -21.2% | /
Cc1cc([N+](=O)[O-])ccc1-c1ccc(/C=N/NC(=O)c2ccc(Br)o2)o1 | ? | ? | 2.7% | 7.94µM* | ? | 7.08µM*
COc1ccc(-c2nc3c4ccccc4ccn3c2Cc2cccc(Cl)c2)cc1OC | ? | -28.5% | -20.1% | / | 23.8% | /
Cc1ccc2nc(-c3ccc(NC(=O)COC(=O)c4ccc([N+](=O)[O-])o4)cc3)sc2c1 | i | 7.0% | -1.6% | 5.01µM* | -18.4% | 0.1µM*
CCn1c(=O)c([N+](=O)[O-])c(NCCN(C)C)c2ccccc21 | ? | -2.5% | 0.1% | 27.2% | 4.3% | -11.8%
CCOC(=O)c1c(NC(=O)C(NCCN(C)C)c2ccccc2)sc2c1CCCC2 (centres undefined) | / | ? | -105.4% | 11.2µM* | 28.2µM* | 3.55µM*
COc1cccc(C(=O)c2sc(NC(C)C)nc2N)c1 | i | ? | 38.5% | 11.2µM* | ? | ?
O=C(C=Cc1ccccc1)Nc1ccccc1 | i | 12.3% | -23.5% | / | 61.1% | /
O=c1oc2ccccc2cc1-c1ccc(O)cc1 | i | 3.4% | -2.6% | -13.5% | 64.4% | 0.0%
CN(C)c1ccc(/C=C/c2ccnc3c([N+](=O)[O-])cccc23)cc1 | / | -2.4% | -39.7% | / | / | /
COc1cc(C2NC(=S)NC3=C2CCc2ccccc23)cc(OC)c1OC (centres undefined) | i | 3.9% | -0.7% | 10µM* | -13.2% | 5.62µM*
NC(=O)c1ccsc1NC(=O)CSc1n[nH]c(N)n1 | i | -21.1% | 5.0% | / | -12.4% | /
CN1Cc2cc(C(=O)N3CCC(C4CCNCC4)CC3)ccc2N[C@@H](CC(=O)O)C1=O | i | / | / | / | 0.9% | /
SMILES | ATXN viability | TGFb SMAD3 inh | HepG2 viability | Gal4-VP16 FLuc | ATXN2 expr inh | RORgamma inh
O=[N+]([O-])c1ccccc1NC(=S)N/N=C/c1ccc(O)c(O)c1 | ? | -10.3% | -35.2% | ? | 42.2% | 10µM*
Cc1ccccc1Cn1cc(NC(=O)c2cc3nc(-c4ccco4)cc(C(F)(F)F)n3n2)cn1 | i | -9.4% | -4.1% | 4.6% | -10.5% | 13.8%
COc1ccccc1NC(=O)COC(=O)CCc1ccc(S(=O)(=O)N2CCOCC2)cc1 | i | 12.1% | 4.8% | / | 1.3% | /
COc1ccc(Nc2nc(N)c(C(=O)c3ccc(OC)cc3)s2)cc1 | ? | 12.6µM* | -153.4% | -0.6% | ? | 26.1%
CC1(C)C2CCC(CN=C(N)CSS(=O)(=O)O)C1C2 (centres undefined) | ? | -7.9% | -4.0% | / | / | /
N#Cc1c(N)nc(SCc2ccccc2)c(C#N)c1-c1ccco1 | i | ? | -7.9% | 7.94µM* | -13.2% | ?
COc1cc2cc(C(=O)N3CCOCC3)cc(-c3ccc(C)cc3)c2cc1OC | i | ? | -28.9% | 8.91µM* | -11.0% | ?
O=C(NC(=S)Nc1ccc(S(=O)(=O)N2CCCCC2)cc1)c1ccccc1 | i | 15.3% | -6.5% | ? | -15.5% | 8.91µM*
CCN(CC)C(=O)c1ccc2c(=O)n(CCOC)c(=S)[nH]c2c1 | i | 3.8% | 0.4% | -10.2% | 0.1% | -11.2%
O=C(N/N=C/c1cccs1)c1cccc(S(=O)(=O)Nc2ccc(Cl)cc2)c1 | ? | -31.7% | -32.3% | 5.62µM* | ? | 3.98µM*
Oc1c(CN2CCN(c3ccccc3)CC2)cc(Br)c2cccnc12 | ? | ? | -42.2% | 0.891µM* | 4.47µM* | 0.562µM*
Cc1cc(C)c2c(=O)n(CC(=O)N3CCC(Cc4ccccc4)CC3)sc2n1 | / | / | / | 3.98µM* | / | ?
CCC(=O)N1CCc2cc(S(=O)(=O)CCC(=O)Nc3ccc(Cl)c(C(F)(F)F)c3)ccc21 | ? | ? | 0.5% | / | ? | /
O=C(C1CCC1)N1CCCc2cc(S(=O)(=O)Nc3ccc(F)cc3)ccc21 | i | -25.6% | -4.9% | / | -16.1% | /
O=C(c1ccccc1)c1ccc(OCCCN2CCCC2)cc1 | i | 2.1% | 15.8µM* | 6.3% | 13.9% | 20.4%
